Among the data in the supplement of paper PMC10849652 are log2 fold change values, retold here.

About 8,800 targets were measured; listed, in parts, are those with a hit and a random draw of the rest. About 0.5% of all pairs of compound and target were hits.

UniProt O95777, sequence (O95777 whole entry, looked up): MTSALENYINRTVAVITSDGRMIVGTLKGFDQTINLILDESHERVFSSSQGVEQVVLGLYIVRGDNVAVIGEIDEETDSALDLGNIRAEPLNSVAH
UniProt Q9UFC0, sequence (Q9UFC0 whole entry, looked up): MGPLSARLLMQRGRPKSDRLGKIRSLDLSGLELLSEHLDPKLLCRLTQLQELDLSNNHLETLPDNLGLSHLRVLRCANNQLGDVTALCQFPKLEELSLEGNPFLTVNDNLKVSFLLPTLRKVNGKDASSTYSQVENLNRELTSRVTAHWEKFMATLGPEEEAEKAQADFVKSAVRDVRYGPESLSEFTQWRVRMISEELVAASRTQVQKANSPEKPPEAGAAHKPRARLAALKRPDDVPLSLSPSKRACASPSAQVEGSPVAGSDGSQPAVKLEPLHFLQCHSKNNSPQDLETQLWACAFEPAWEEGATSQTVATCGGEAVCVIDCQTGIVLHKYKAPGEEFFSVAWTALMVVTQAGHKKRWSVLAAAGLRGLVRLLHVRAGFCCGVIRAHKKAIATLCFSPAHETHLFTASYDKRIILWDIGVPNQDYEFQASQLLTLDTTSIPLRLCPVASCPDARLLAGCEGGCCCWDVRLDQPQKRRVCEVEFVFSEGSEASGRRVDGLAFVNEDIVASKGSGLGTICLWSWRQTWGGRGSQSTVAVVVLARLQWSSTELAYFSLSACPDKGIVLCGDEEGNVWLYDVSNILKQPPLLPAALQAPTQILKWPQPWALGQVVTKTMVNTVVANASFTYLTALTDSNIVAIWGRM
UniProt Q16659, sequence (Q16659 whole entry, looked up): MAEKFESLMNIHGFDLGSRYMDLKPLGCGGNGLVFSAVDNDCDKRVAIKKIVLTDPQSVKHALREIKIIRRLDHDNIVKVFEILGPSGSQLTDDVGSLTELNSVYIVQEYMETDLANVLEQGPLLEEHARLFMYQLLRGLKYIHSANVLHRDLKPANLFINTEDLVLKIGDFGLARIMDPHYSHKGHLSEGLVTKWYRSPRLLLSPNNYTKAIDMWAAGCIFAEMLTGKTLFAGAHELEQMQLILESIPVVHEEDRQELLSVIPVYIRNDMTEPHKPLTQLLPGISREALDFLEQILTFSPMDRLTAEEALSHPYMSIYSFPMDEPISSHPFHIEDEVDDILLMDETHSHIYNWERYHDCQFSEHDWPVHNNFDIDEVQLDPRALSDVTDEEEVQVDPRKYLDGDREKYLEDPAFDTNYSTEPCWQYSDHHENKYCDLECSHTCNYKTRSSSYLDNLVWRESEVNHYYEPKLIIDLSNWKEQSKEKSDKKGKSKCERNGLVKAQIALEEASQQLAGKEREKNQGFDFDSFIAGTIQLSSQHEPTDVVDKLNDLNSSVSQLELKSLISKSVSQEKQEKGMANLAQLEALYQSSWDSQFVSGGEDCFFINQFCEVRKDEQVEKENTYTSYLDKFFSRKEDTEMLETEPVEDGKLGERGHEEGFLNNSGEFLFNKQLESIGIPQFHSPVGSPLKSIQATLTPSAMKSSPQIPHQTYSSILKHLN
UniProt Q1ED39, sequence (Q1ED39 whole entry, looked up): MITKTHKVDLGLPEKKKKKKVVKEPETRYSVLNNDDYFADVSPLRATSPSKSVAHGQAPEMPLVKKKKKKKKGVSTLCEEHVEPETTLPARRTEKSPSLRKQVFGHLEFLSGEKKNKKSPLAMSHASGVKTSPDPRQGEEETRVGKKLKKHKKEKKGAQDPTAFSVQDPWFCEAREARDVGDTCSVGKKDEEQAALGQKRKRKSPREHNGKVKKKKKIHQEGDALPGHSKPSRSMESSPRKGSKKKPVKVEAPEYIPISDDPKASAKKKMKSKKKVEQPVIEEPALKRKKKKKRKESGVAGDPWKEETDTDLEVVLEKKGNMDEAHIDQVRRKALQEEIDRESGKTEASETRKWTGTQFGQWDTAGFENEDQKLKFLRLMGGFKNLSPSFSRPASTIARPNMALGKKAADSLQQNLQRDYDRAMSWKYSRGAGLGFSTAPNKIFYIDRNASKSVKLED
UniProt Q9Y6R4, sequence (Q9Y6R4 whole entry, looked up): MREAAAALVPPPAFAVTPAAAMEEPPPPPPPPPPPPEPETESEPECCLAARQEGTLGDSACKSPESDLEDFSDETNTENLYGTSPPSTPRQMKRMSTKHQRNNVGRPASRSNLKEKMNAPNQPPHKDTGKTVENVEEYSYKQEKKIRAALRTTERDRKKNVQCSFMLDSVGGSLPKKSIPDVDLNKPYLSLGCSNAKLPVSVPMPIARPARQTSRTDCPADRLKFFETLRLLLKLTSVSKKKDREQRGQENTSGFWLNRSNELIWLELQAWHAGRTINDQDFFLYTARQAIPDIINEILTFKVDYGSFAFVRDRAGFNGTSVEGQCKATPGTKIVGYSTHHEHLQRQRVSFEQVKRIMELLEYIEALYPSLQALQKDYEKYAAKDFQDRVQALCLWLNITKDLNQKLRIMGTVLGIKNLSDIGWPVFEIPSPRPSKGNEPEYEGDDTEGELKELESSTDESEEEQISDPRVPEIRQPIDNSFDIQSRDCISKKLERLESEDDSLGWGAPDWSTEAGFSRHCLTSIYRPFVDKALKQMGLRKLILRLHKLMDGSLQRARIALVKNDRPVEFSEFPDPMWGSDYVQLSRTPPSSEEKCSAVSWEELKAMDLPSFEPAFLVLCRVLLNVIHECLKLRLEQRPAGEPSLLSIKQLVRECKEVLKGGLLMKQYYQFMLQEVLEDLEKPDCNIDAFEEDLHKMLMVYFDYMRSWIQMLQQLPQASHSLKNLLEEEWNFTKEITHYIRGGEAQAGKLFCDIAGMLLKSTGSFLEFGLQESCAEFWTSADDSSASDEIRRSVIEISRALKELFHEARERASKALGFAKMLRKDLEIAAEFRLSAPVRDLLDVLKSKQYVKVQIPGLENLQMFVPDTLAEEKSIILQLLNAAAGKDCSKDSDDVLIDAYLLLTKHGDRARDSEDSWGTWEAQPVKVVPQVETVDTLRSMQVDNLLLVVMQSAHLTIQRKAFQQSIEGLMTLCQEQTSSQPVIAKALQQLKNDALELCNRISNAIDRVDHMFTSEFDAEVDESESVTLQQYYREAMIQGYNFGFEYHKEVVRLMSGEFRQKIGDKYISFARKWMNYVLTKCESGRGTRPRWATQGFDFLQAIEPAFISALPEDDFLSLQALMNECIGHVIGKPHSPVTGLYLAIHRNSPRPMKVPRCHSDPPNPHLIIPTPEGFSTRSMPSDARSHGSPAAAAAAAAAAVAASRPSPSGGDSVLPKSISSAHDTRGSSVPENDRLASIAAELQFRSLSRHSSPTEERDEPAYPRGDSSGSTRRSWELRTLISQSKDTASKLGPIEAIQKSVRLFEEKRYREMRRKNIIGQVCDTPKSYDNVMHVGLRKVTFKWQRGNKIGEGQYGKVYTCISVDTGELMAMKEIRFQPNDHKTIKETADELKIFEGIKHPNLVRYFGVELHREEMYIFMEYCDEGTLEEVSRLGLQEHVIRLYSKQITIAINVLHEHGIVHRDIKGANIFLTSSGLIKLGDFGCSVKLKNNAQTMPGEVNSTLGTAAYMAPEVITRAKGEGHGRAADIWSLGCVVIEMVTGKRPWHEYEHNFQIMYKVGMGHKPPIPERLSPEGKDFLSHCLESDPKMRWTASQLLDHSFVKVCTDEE
UniProt O14733, sequence (O14733 whole entry, looked up): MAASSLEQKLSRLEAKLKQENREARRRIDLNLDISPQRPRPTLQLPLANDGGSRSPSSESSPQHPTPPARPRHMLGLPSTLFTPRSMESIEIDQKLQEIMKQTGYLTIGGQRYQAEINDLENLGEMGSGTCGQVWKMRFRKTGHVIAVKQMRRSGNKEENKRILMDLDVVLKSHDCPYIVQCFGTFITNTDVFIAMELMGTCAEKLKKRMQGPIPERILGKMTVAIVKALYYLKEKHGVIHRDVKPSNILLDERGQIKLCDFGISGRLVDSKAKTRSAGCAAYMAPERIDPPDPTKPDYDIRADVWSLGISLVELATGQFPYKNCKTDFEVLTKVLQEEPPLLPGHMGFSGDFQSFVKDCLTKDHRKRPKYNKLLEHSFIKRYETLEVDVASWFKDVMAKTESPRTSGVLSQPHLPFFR
UniProt P53778, sequence (P53778 whole entry, looked up): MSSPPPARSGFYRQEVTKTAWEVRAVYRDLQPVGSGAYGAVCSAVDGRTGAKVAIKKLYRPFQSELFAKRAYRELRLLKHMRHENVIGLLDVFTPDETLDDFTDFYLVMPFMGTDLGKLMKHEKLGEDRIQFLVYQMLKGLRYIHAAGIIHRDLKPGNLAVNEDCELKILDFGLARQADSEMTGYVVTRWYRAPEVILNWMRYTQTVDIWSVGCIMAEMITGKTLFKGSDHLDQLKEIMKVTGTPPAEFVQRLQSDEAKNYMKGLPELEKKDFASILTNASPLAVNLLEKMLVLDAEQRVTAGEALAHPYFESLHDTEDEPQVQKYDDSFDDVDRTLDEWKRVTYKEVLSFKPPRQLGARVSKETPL
UniProt Q68D91, sequence (Q68D91 whole entry, looked up): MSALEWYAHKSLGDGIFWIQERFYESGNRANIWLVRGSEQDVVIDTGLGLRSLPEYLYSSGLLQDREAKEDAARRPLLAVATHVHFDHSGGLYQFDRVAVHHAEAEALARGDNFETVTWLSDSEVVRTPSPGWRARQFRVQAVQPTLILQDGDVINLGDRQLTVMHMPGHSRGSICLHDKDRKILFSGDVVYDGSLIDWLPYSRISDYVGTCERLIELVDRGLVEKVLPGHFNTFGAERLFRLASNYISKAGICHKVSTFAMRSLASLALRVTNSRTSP
UniProt Q16644, sequence (Q16644 whole entry, looked up): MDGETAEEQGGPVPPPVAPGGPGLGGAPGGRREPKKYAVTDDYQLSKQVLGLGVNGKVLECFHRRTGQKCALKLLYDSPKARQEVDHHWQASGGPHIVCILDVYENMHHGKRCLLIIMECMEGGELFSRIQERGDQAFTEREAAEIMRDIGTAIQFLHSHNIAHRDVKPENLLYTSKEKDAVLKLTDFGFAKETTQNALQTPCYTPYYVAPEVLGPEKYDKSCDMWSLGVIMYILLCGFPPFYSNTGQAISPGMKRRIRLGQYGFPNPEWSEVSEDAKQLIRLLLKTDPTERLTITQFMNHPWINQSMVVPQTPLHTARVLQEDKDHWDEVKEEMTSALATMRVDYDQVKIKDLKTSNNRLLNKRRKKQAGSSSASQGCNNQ

Compound in the first test: C1CCN(C1)C(=O)NC2=CC=CC(=C2)NC3=NC=C(C(=N3)NCCC4=CN=CN4)Br
Put plainly: log2 fold change, soluble protein after heating vs DMSO (PISA); higher = thermal stabilisation; K562 lysate, 10 uM; active = over 0.2 and 3.5 SD of the protein, either way, in both replicates (recomputed). Summed up: (§1)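 K562 pellets were dounce-homogenised in PBS pH 7.4 containing 1 mM MgCl2, and the crude extract, at 1 mg/mL protein, was exposed to 10 μM compound for 30 min. Aliquots were heated for 3 min across 48°C-58°C, pooled, brought to 0.5% NP-40 at 4°C and spun at 21,000xg for 90 min, with the supernatant taken as soluble protein. TMTpro 16plex LC-MS/MS with equalised channel sums quantified that protein. Values are log-two fold changes in thermal stability relative to solvent controls, taken from duplicates.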
As for KIF4A (UniProt O95239), the log2 fold change was -0.026 (inactive).

For the target MBLAC2 (UniProt Q68D91), the log2 fold change was 0.026 (inactive).

On to MAP2K1 (UniProt Q02750), for which the log2 fold change is 0.105 (inactive).

Consider MIPEP (UniProt Q99797), for which the log2 fold change was 0.006 (inactive).

Regarding LARS (UniProt Q9P2J5), the log2 fold change is -0.012 (inactive).

Regarding LSM8 (UniProt O95777), the log2 fold change was -0.008 (inactive).

Consider MAP2K7 isoform 4 (UniProt O14733), for which the log2 fold change is -0.106 (inactive).

Regarding MAPKAPK3 (UniProt Q16644), the log2 fold change was 0.045 (inactive).

Turning to LARP4B (UniProt Q92615), the log2 fold change is 0.012 (inactive).

With MAPK6 (UniProt Q16659), the log2 fold change was 0.068 (inactive).

MAP11 (UniProt Q8WVR3): the log2 fold change was -0.135 (inactive).

With MICB, A0A140T979, the log2 fold change is -0.021 (inactive).

For the target LPCAT1 (UniProt Q8NF37), the log2 fold change was -0.007 (inactive).

On to METTL7A (UniProt Q9H8H3), for which the log2 fold change was 0.385 (active).

Turning to MAP4K4 isoform 3 (UniProt O95819), the log2 fold change was 0.008 (inactive).

Take LLGL1 (UniProt Q15334): the log2 fold change was -0.08 (inactive).

For MAP3K4 (UniProt Q9Y6R4), the log2 fold change was 0.051 (inactive).

For KIF14 (UniProt Q15058), the log2 fold change was -0.002 (inactive).

Turning to LAGE3 (UniProt Q14657), the log2 fold change was 0 (inactive).

For the target KMT2A isoform 3 (UniProt Q03164), the log2 fold change was 0.005 (inactive).

As for LUZP1 (UniProt Q86V48), the log2 fold change was -0.009 (inactive).

As to MRPL15 (UniProt Q9P015), the log2 fold change was -0.023 (inactive).

For the target MPZL1 (UniProt O95297), the log2 fold change was 0.015 (inactive).

Take MORC3 (UniProt Q14149): the log2 fold change is -0.029 (inactive).

Turning to LYRM4 (UniProt Q9HD34), the log2 fold change was -0.02 (inactive).

As for MLLT11 (UniProt Q13015), the log2 fold change is -0.372 (inactive).

Regarding LRCH3 (UniProt Q96II8), the log2 fold change is -0.102 (inactive).

With KNOP1 (UniProt Q1ED39), the log2 fold change is -0.128 (inactive).

Turning to MRPL46 (UniProt Q9H2W6), the log2 fold change was -0.009 (inactive).

On to LPIN1 isoform 7 (UniProt Q14693), for which the log2 fold change is 0.038 (inactive).

Take MAPK12 (UniProt P53778): the log2 fold change is -0.058 (inactive).

Regarding LSG1 (UniProt Q9H089), the log2 fold change was -0.031 (inactive).

MBOAT2 (UniProt Q6ZWT7): the log2 fold change was -0.148 (inactive).

In the case of MAPKAPK5 (UniProt Q8IW41), the log2 fold change is 0.035 (inactive).

Turning to LRWD1 (UniProt Q9UFC0), the log2 fold change was 0.002 (inactive).

In the case of MPI (UniProt P34949), the log2 fold change was -0.003 (inactive).

MMS19 isoform 8 (UniProt Q96T76): the log2 fold change was 0.01 (inactive).

Regarding MRPL19 (UniProt P49406), the log2 fold change is -0.014 (inactive).

Compound in a further test: C1CN(CCC1(CC2=CC=C(C=C2)Cl)N)C3=NC=NC4=C3C=CN4
The description is as above. Summed up: as §1
For the target KIF4A (UniProt O95239), the log2 fold change was 0.031 (inactive).

MBLAC2 (UniProt Q68D91): the log2 fold change was -0.007 (inactive).

As to MAP2K1 (UniProt Q02750), the log2 fold change is 0.077 (inactive).

For the target MIPEP (UniProt Q99797), the log2 fold change was 0.005 (inactive).

In the case of LARS (UniProt Q9P2J5), the log2 fold change is -0.002 (inactive).

Consider LSM8 (UniProt O95777), for which the log2 fold change is -0.021 (inactive).

Consider MAP2K7 isoform 4 (UniProt O14733), for which the log2 fold change was 0.078 (inactive).

For the target MAPKAPK3 (UniProt Q16644), the log2 fold change is -0.052 (inactive).

Consider LARP4B (UniProt Q92615), for which the log2 fold change is -0.033 (inactive).

Turning to MAPK6 (UniProt Q16659), the log2 fold change was 0.015 (inactive).

For MAP11 (UniProt Q8WVR3), the log2 fold change was 0.02 (inactive).

As to MICB, A0A140T979, the log2 fold change is 0.275 (inactive).

LPCAT1 (UniProt Q8NF37): the log2 fold change is -0.025 (inactive).

METTL7A (UniProt Q9H8H3): the log2 fold change was 0.06 (inactive).

Regarding MAP4K4 isoform 3 (UniProt O95819), the log2 fold change was -0.011 (inactive).

As to LLGL1 (UniProt Q15334), the log2 fold change was 0.018 (inactive).

On to MAP3K4 (UniProt Q9Y6R4), for which the log2 fold change was -0.101 (inactive).

Consider KIF14 (UniProt Q15058), for which the log2 fold change was 0.008 (inactive).

Turning to LAGE3 (UniProt Q14657), the log2 fold change is 0.022 (inactive).

Turning to KMT2A isoform 3 (UniProt Q03164), the log2 fold change is -0.06 (inactive).

For the target LUZP1 (UniProt Q86V48), the log2 fold change was 0.009 (inactive).

Regarding MRPL15 (UniProt Q9P015), the log2 fold change is -0.016 (inactive).

MPZL1 (UniProt O95297): the log2 fold change is -0.04 (inactive).

Consider MORC3 (UniProt Q14149), for which the log2 fold change is 0.002 (inactive).

LYRM4 (UniProt Q9HD34): the log2 fold change is 0.06 (inactive).

For MLLT11 (UniProt Q13015), the log2 fold change is 0.111 (inactive).

Take LRCH3 (UniProt Q96II8): the log2 fold change was -0.014 (inactive).

With KNOP1 (UniProt Q1ED39), the log2 fold change is 0.118 (inactive).

Take MRPL46 (UniProt Q9H2W6): the log2 fold change is -0.064 (inactive).

Take LPIN1 isoform 7 (UniProt Q14693): the log2 fold change was 0.132 (inactive).

As to MAPK12 (UniProt P53778), the log2 fold change was 0.019 (inactive).

Take LSG1 (UniProt Q9H089): the log2 fold change was 0.103 (inactive).

In the case of MBOAT2 (UniProt Q6ZWT7), the log2 fold change is -0.011 (inactive).

Consider MAPKAPK5 (UniProt Q8IW41), for which the log2 fold change is 0.031 (inactive).

For the target LRWD1 (UniProt Q9UFC0), the log2 fold change was 0.03 (inactive).

For MPI (UniProt P34949), the log2 fold change is 0.038 (inactive).

Consider MMS19 isoform 8 (UniProt Q96T76), for which the log2 fold change was 0.034 (inactive).

In the case of MRPL19 (UniProt P49406), the log2 fold change was 0.005 (inactive).
